26 molecules from PubChem BioAssay (NCATS) can be followed below.

Assay [1] in a line: Primary qHTS for inhibitors of La Crosse Virus (LACV) - induced cell death in SH-SY5Y cells (AID 1508616).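 Also: top concentration of the series differs between compounds; higher means more rescue of cells from virus-induced death.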 The essentials: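 Protection against LACV-induced cell death is scored in SH-SY5Y cells exposed to compounds and virus (0.01 MOI) for 6 days. Data normalized to virus-infected DMSO wells and virus-free DMSO wells.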
(In general: Quantitative high-throughput screening tests each substance at several concentrations.)

Assay [2] is described as follows: Primary qHTS for small molecule stabilizers of the endoplasmic reticulum resident proteome: Secreted ER Calcium Modulated Protein (SERCaMP) assay (AID 1508630). In short, it runs like this: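 GLuc-SERCaMP-expressing SH-SY5Y cells, pretreated 16 h with compound, are challenged with thapsigargin to empty ER calcium stores; after 4 h, coelenterazine is added directly to the medium and luminescence is imaged.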

Assay [3] can be described thus: A High-Content qHTS Against Drug Library for the Identification of Small Molecules that Inhibit DYT1 Early Onset Primary Dystonia-Associated Cell Pathology (AID 1645839; calls by dose curve; also: series mostly up to about 46 µM). The essentials:
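Readout: %pathology, the punctate EGFP-TorsinA distribution from imaging, as the primary channel and cell count as the toxicity counterscreen. HEK293 Flp-In cells expressing delE TorsinA were induced with tetracycline and treated with compound for 48 h.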

For assay [4], the target named is Cytochrome P450 2D6 (Homo sapiens) (UniProt P10635). In words: Cytochrome P450 family 2 subfamily D member 6 (CYP2D6) small molecule antagonists: luciferase biochemical (cell-free) qHTS assay (AID 1645840; active = well fitted curve in the direction sought with a large enough effect in the repeat runs; an effect the other way counts as inactive or inconclusive; also: nearly all actives have a fitted effect of over 55% in size; also: potency is read from the fitted curve at half-maximal effect). In short, it runs like this: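 P450-Glo luminescent screen: recombinant CYP2D6 enzyme–proluciferin substrate mix preincubated with compound 10 min at room temperature, then NADPH regeneration added for 1 h at room temperature. Detection reagent added for 20 min; luciferin light read as relative luminescence units.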
Sequence of Cytochrome P450 2D6 (Homo sapiens) (P10635 whole entry, looked up): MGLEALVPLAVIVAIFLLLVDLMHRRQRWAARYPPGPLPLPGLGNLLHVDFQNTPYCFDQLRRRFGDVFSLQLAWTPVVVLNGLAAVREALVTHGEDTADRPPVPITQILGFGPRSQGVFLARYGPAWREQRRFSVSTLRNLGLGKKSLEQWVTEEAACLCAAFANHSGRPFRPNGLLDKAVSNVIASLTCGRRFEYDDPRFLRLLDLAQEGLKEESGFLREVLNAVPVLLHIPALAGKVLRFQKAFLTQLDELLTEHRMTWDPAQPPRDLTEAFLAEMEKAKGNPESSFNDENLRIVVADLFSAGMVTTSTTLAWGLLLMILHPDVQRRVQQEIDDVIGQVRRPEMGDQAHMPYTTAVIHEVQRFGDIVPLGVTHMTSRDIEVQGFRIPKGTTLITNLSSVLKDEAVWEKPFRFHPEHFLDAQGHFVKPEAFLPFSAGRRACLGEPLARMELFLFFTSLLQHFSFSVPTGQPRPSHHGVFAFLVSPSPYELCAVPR

Assay [5] has as its target Calcium and integrin-binding protein 1 (Homo sapiens) (UniProt Q99828). In words: Validation qHTS for Identification of Calcium Integrin Binding protein 1 (CIB1) Competitor (AID 1508618). In short, it runs like this: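 CIB1-GST (1 uM final) in 5 mM HEPES pH 7.4, 125 mM NaCl, 5 mM CaCl2, 0.01% Tween20 was preincubated 15 min at room temperature with compound (up to 114 uM), then FITC-alphaIIb peptide (100 nM) added for 15 min; fluorescence polarization read.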

Assay [6] has the same target. In words: Primary qHTS for Identification of Calcium Integrin Binding Protein 1 (CIB1) Competitor (AID 1508620).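 Also: GST tagged CIB1 binding a fluorescein labelled alphaIIb integrin peptide tracer; top concentration of the series differs between compounds.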 In short, it runs like this: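 Fluorescence polarization competition: CIB1-GST (1 uM final) preincubated with compound 15 min at room temperature, then FITC-labeled alphaIIb peptide (100 nM final) added for another 15 min. Polarization read at Ex 480/Em 540.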

The target is the same in assay [7]. In words: Confirmatory qHTS for Identification of Calcium Integrin Binding Protein 1 (CIB1) Competitor (AID 1508617). Also: nearly all actives have a fitted effect of over 65% in size. Also: potency is read from the fitted curve at half-maximal effect. In short, it runs like this: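 Fluorescence polarization competition: CIB1-GST (1 uM final) in 5 mM HEPES pH 7.4, 125 mM NaCl, 5 mM CaCl2, 0.01% Tween20 preincubated 15 min RT with compound (up to 114 uM), then FITC-alphaIIb peptide (100 nM) added, 15 min RT.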

Assay [8] in a line: Counterscreen qHTS for small molecule stabilizers of the endoplasmic reticulum resident proteome: GLuc-NoTag assay (AID 1508627).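 Also: SH-SY5Y cells given compound then 100 nM thapsigargin to empty ER calcium; series mostly up to about 76 µM.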 In short, it runs like this:
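SH-SY5Y cells stably expressing constitutively secreted GLuc (no SERCaMP tag) were pre-incubated 5 h, treated with compound for 19 h, then 100 nM thapsigargin for 4 h at 37C; medium GLuc read by coelenterazine luminescence.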

A short description of assay [9]: Confirmatory qHTS for small molecule stabilizers of the endoplasmic reticulum resident proteome: Secreted ER Calcium Modulated Protein (SERCaMP) assay (AID 1508628). Also: nearly all actives have a fitted effect of over 40% in size. Also: potency is read from the fitted curve at half-maximal effect. The text has this: (§1) Assay Provider: Brandon K. Harvey Ph.D.
(§2) National Institute on Drug Abuse, National Institutes of Health, Baltimore, MD
(§3) Endoplasmic reticulum (ER) dysregulation is associated with human pathologies including neurodegenerative, cardiovascular, muscular, and diabetic conditions. Maintenance of ER calcium is critical for functions of the ER and its depletion can lead to loss of ER resident proteins, in a process termed exodosis. Therapeutic compounds capable of attenuating the redistribution of ER proteins under pathological conditions may slow or stop disease progression. To identify such compounds, we performed a quantitative high-throughput screen (qHTS) using the SERCaMP assay, which monitors secretion of ER resident proteins triggered by calcium depletion.
(§4) SERCaMP was initially developed as a reporter of ER calcium homeostasis using a Gaussia luciferase with a modified signal peptide and carboxy-terminus (GLuc-SERCaMP), modifications that confer secretion of the reporter in response to ER calcium depletion (Henderson et al., 2014). The assay was used to screen 9,501 compounds, including a collection of drugs approved by the FDA (US), EMA (EU), NHI (Japan), and HC (Canada) regulatory agencies (Huang et al., 2011). Since the SERCaMP reporter reflects the exodosis phenomenon (Trychta et al., 2018a), compounds identified in the screen have the potential to prevent exodosis by different mechanisms such as stabilizing ER calcium or augmenting ERS retrieval.
(§5) 1. Henderson, M.J., Wires, E.S., Trychta, K.A., Richie, C.T., and Harvey, B.K. (2014). SERCaMP: a carboxy-terminal protein modification that enables monitoring of ER calcium homeostasis. Mol Biol Cell 25, 2828-2839.
(§6) 2. Huang, R., Southall, N., Wang, Y., Yasgar, A., Shinn, P., Jadhav, A., Nguyen, D.T., and Austin, C.P. (2011). The NCGC pharmaceutical collection: a comprehensive resource of clinically approved drugs enabling repurposing and chemical genomics. Sci Transl Med 3, 80ps16.
(§7) 3. Trychta, K.A., Back, S., Henderson, M.J., and Harvey, B.K. (2018a). KDEL Receptors Are Differentially Regulated to Maintain the ER Proteome under Calcium Deficiency. Cell Rep 25, 1829-1840 e1826.
(§8) SEQUENCE No. (1, 2, 3, etc.); […] (e.g., Cells, Incubation, Reagent, etc.); VALUE and DESCRIPTION.
(§9) 1; Reagent; 5 uL; 1000 SH-SY5Y cells per wells
(§10) 3; Compound; 23 nL; Control inhibitor / compound library
(§11) 5; Reagent; 100 nM; Thapsigargin
7; Reagent; 1 uL; 0.5x coelenterazine
8; Detection; Luminescence; ViewLux imaging system
NOTES (numbers refer to sequence above)
1; SH-SY5Y human neuroblastoma cells stably expressing GLuc-SERCaMP (SH-SY5Y-GLuc-ASARTDL) cells were seeded in 1,536 well white tissue culture treated plates (Corning, Cat# 7464) in DMEM-high glucose-sodium pyruvate (ThermoFisher Scientific, Cat #10569) supplemented with 10% bovine growth serum (Hyclone), 10 U/ml penicillin (Gibco), 10 ug/ml streptomycin (Gibco), and 20 mM HEPES.
2; Assay plates were incubated for 5 hour at 37C in a humidified incubator containing 5% CO2. […]
7; Gaussia luciferase in the medium was measured by adding 1 ul of 0.5x coelenterazine (final concentration 0.07x) prepared in Gaussia Luciferase Glow Assay Buffer (Pierce), without addition of the Cell Lysis Buffer Reagent.
8; Luminescence was measured using a ViewLux […] CCD imaging system (Perkin Elmer) equipped with clear filters. […]

Assay [10] can be described thus: Cell Viability qHTS for small molecule stabilizers of the endoplasmic reticulum resident proteome (AID 1508629).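 Also: compound exposure about 46 h in total before the viability read.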 The following applies: cell viability counter-screen, 100 nM thapsigargin for final 4 h.
Source text: as §1, §2, §3, §4, §5, §6, §7, §8, §9, §10, §11
7; Reagent; 5 uL; CellTiter-Glo (Promega)
8; Time; 10 min; room temperature
9; Detection; Luminescence; ViewLux imaging system
NOTES (numbers refer to sequence above) […]
7; Cell viability was measured using the CellTiter-Glo Luminescent Cell Viability Assay (Promega). […]
9; Luminescence was measured using a ViewLux CCD imaging system (Perkin Elmer) equipped with clear filters.

Several values for one entry are separate records, joined by “and”; a condition that tells them apart may be missing. Equal entries are not always repeated. Records with an inconclusive call do not appear. Where a call stands in place of a potency, no number is given. More than one record can exist for a structure, and the calls need not agree. Activity calls are given as the source filed them. Unless noted, calls follow the shape of the dose curve; as a rule, active = well fitted curve in the direction sought with a large enough effect; inconclusive = small, poorly fitted or top-dose-only effect, or another doubt; inactive = no such curve, though single readings can be large; an effect the other way counts as inactive or inconclusive.

Sequence of Calcium and integrin-binding protein 1 (Homo sapiens) (Q99828 whole entry, looked up): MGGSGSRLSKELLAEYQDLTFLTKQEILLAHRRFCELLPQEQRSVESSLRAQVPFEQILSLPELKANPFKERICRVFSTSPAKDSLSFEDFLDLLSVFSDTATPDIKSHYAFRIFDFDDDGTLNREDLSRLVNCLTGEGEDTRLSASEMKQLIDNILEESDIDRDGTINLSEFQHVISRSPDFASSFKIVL

`O=C(O)c1cc(-c2ccccc2)nc2ccccc12`: the molecule was called inactive in assay [1]. The Potency entry in assay [2], in assay [3] and in assay [4] was “inactive” throughout.

`CCN1CCC[C@H]1CNC(=O)c1cc(S(N)(=O)=O)ccc1OC`: the result in [5] was inactive. For the same molecule, the Potency entry in assay [6], in assay [2], in assay [3] and in [4] was “inactive” throughout.

Take `CC(C)(C)c1ccc(C(O)CCCN2CCC(C(O)(c3ccccc3)c3ccccc3)CC2)cc1` (stereo not drawn): the outcome in assay [5] was inactive. For the same molecule, the Potency result in [6] was “inactive”.

In the case of `CC(=O)c1ccc(S(=O)(=O)NC(=O)NC2CCCCC2)cc1`, in assay [5], the outcome was inactive. Moreover, the Potency result in assay [6], in assay [2], in [3] and in assay [4] was “inactive” in each case.

With `O=C(NCCN1CCOCC1)c1ccc(Cl)cc1`, the outcome in assay [5] was inactive. Further, the Potency entry in [6], in [2] and in assay [3] was “inactive” throughout. For the same molecule, the Potency in assay [4] is 9.77 µM (active).

In the case of `COc1ccc(Cc2nccc3cc(OC)c(OC)cc23)cc1OC`, in [5], the outcome was inactive.

Regarding `CC1(C)CCC2=C(O1)c1ccccc1C(=O)C2=O`, the outcome in assay [5] was inactive. The Potency entry in [2] was “inactive”.

Take `O=C(O)c1ccc(-c2c[nH]c3ncc(-c4ccccc4)cc23)cc1C1CCCC1`: in assay [6], the Potency entry is “inactive”.

In the case of `O=C(O)c1c(Cl)c(Cl)c(Cl)c(Cl)c1-c1c2cc(I)c(=O)c(I)c-2oc2c(I)c(O)c(I)cc12`, the Potency entry in assay [7] and in assay [2] was “inactive” each time. Moreover, the Potency in assay [4] is 4.25 µM (active).

As to `CCCCCN(C)CCC(O)(P(=O)(O)O)P(=O)(O)O`, the call in assay [1] was inactive. Besides, the Potency entry in [2] is “inactive”.

With `COc1cccc(-c2cc(=O)c3ccccc3o2)c1N`, the result in [5] was inactive. For the same molecule, the Potency entry in assay [6] and in [2] was “inactive” throughout.

With `NC(N)=Nc1nc(CSCC/C(N)=N/S(N)(=O)=O)cs1`, the outcome in assay [5] was inactive. For the same molecule, the Potency result in assay [6], in assay [2] and in assay [3] was “inactive” in each case.

With `CCN(CC)CCNC(=O)c1ccc(N)cc1`, the outcome in [5] was inactive. For the same molecule, the Potency entry in assay [6], in assay [2], in [3] and in assay [4] was “inactive” throughout.

For `COc1ccccc1N1CCN(CCCNc2cc(=O)n(C)c(=O)n2C)CC1`, the outcome in assay [5] was inactive. Also, the Potency result in assay [6], in [2] and in [3] was “inactive” in each case.

Regarding `CC1=C(/C=C/C(C)=C/C=C/C(C)=C/C(=O)Nc2ccc(O)cc2)C(C)(C)CCC1`, in assay [5], the outcome was inactive. Moreover, the Potency result in assay [6], in [8] and in assay [2] was “inactive” in each case. The Potency entry in assay [9] is “inactive and 31.6 µM (active)”. In addition, the max response in [10] was 14.9% (inactive).

As to `CCc1ccc(C=C2SC(=S)NC2=O)cc1`, in assay [7], the Potency is 8.91 µM (active). The Potency entry in [2] was “inactive”.

Regarding `O=c1cc(-c2ccccc2)oc2cc(O)c(O)c(O)c12`, the Potency in assay [7] is 39.8 µM (active). In addition, the Potency entry in assay [2] is “inactive”.

On to `NCCS`, for which, in [5], the result was inactive. In addition, the Potency result in assay [6], in assay [2], in assay [3] and in assay [4] was “inactive” in each case.

For the molecule `CC(=O)N[C@@H](CS)C(=O)O`, the result in assay [5] was inactive. The Potency entry in [6], in assay [2], in assay [3] and in assay [4] was “inactive” in each case.

Consider `Clc1ccc(C(c2ccc(Cl)cc2)n2cc[n+](CC(OCc3ccc(Cl)cc3Cl)c3ccc(Cl)cc3Cl)c2)cc1` (stereo not drawn), for which, in [5], the outcome was inactive. Further, the Potency result in assay [6] and in [2] was “inactive” in each case.

`O=c1cc(-c2ccc(O)cc2)oc2cc(O)cc(O)c12`: the result in [5] was inactive. Also, the Potency entry in assay [6] and in [2] was “inactive” throughout. The Potency in [4] is 12 µM (active).

With `COC(=O)C1=CO[C@@H](O)[C@@H]2C(CO)=CC[C@@H]12`, the Potency entry in assay [6] was “inactive”.

`COc1cc2nc(-c3ccc(N4CCN(C)CC4)cc3)nc(NCCN3CCOCC3)c2cc1OC`: the Potency entry in [6] was “inactive”.

With `O=C1NC(=O)C(c2ccccc2)(c2ccccc2)N1`, in assay [5], the outcome was inactive. For the same molecule, the Potency result in assay [6], in assay [2], in [3] and in [4] was “inactive” in each case.

As to `CCCNC(=O)NS(=O)(=O)c1ccc(Cl)cc1`, the result in assay [5] was inactive. Moreover, the Potency entry in [6], in assay [2], in assay [3] and in assay [4] was “inactive” in each case.

`CC(C)NCC(O)COc1cccc2[nH]ccc12` (stereo not drawn): in assay [5], the outcome was inactive. The Potency result in assay [6] and in assay [3] was “inactive” in each case.
